Reference: PubChem BioAssay (NCI)
The panel holds about 83,000 compounds, 20% with a hit somewhere; the sample as a whole holds those more often.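 Interpretation: 100, growth as untreated; towards 0, rising growth inhibition; 0, no net growth; 0 to -100, cell death. Compounds scoring below 10 were considered active.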 The source made the active and inactive calls.

Key:
Test in all cases: NCI-60 one-dose screen, 48 h (100 = growth as untreated, 0 = no growth, -100 = all killed)
Conditions in all cases: 10 µM unless noted
SR leukemia = system: SR leukemia
RPMI-8226 leukemia = system: RPMI-8226 leukemia
OVCAR-8 ovarian = system: OVCAR-8 ovarian
OVCAR-5 ovarian = system: OVCAR-5 ovarian
OVCAR-4 ovarian = system: OVCAR-4 ovarian
SK-OV-3 ovarian = system: SK-OV-3 ovarian
IGROV1 ovarian = system: IGROV1 ovarian
OVCAR-3 ovarian = system: OVCAR-3 ovarian
HS 578T breast = system: HS 578T breast
NCI/ADR-RES ovarian = system: NCI/ADR-RES ovarian
T-47D breast = system: T-47D breast
MDA-MB-435 melanoma = system: MDA-MB-435 melanoma
SW-620 colon = system: SW-620 colon
MCF7 breast = system: MCF7 breast
HCT-116 colon = system: HCT-116 colon
HCC-2998 colon = system: HCC-2998 colon
KM12 colon = system: KM12 colon
BT-549 breast = system: BT-549 breast

Measured: growth

CSc1nc2sc3cc(Cl)ccc3n2c(=N)c1C#N
inactive: SR leukemia 56.8% | RPMI-8226 leukemia 83.5% | OVCAR-8 ovarian 56.9% | OVCAR-5 ovarian 107% | OVCAR-4 ovarian 45.4% | SK-OV-3 ovarian 72.4% | IGROV1 ovarian 96.7% | OVCAR-3 ovarian 101% | HS 578T breast 24.8% | NCI/ADR-RES ovarian 58.4% | T-47D breast 70% | MDA-MB-435 melanoma 96.9% | SW-620 colon 71.7% | MCF7 breast 49% | HCT-116 colon 92.9% | HCC-2998 colon 86.8% | KM12 colon 19.8%

CSc1ncc(C)c(Nc2ccc(Cl)cc2)n1
inactive: SR leukemia 89.9% | RPMI-8226 leukemia 102% | OVCAR-8 ovarian 104% | OVCAR-5 ovarian 112% | OVCAR-4 ovarian 99.8% | SK-OV-3 ovarian 126% | IGROV1 ovarian 85.8% | OVCAR-3 ovarian 111% | HS 578T breast 94.9% | NCI/ADR-RES ovarian 98.1% | T-47D breast 119% | BT-549 breast 87.1% | MDA-MB-435 melanoma 106% | SW-620 colon 102% | HCT-116 colon 94.2% | HCC-2998 colon 113% | KM12 colon 100%

OC(c1cccc(OCc2ccccc2)c1)c1nnc(-c2ccccc2)o1 (stereo not drawn)
inactive: SR leukemia 92.8% | RPMI-8226 leukemia 57.8% | OVCAR-8 ovarian 95.9% | OVCAR-5 ovarian 102% | OVCAR-4 ovarian 87.1% | SK-OV-3 ovarian 106% | IGROV1 ovarian 91.7% | OVCAR-3 ovarian 104% | HS 578T breast 96.9% | NCI/ADR-RES ovarian 89.7% | T-47D breast 72.9% | MDA-MB-435 melanoma 101% | SW-620 colon 104% | MCF7 breast 95.1% | HCT-116 colon 101% | HCC-2998 colon 112% | KM12 colon 90.7%

CC(=O)Nc1cccc(C2=CC(c3ccc(C)cc3)n3ncnc3N2)c1 (stereo not drawn)
inactive: SR leukemia 78.8% | RPMI-8226 leukemia 73.8% | OVCAR-8 ovarian 101% | OVCAR-5 ovarian 95.2% | OVCAR-4 ovarian 103% | SK-OV-3 ovarian 133% | IGROV1 ovarian 114% | OVCAR-3 ovarian 101% | HS 578T breast 92.8% | NCI/ADR-RES ovarian 97.6% | T-47D breast 87.5% | MDA-MB-435 melanoma 112% | SW-620 colon 102% | MCF7 breast 96.9% | HCT-116 colon 103% | HCC-2998 colon 112% | KM12 colon 97.2%

CCCCCCCC/C=C\CCCCCCCC(=O)Oc1cccc2cccnc12
active: OVCAR-3 ovarian -2.34%
inactive: SR leukemia 45.9% | RPMI-8226 leukemia 297% | OVCAR-8 ovarian 89.7% | OVCAR-5 ovarian 104% | OVCAR-4 ovarian 128% | SK-OV-3 ovarian 112% | IGROV1 ovarian 85.4% | HS 578T breast 138% | NCI/ADR-RES ovarian 99.1% | T-47D breast 54.6% | BT-549 breast 65.6% | MDA-MB-435 melanoma 82.9% | SW-620 colon 59.4% | MCF7 breast 89.4% | HCC-2998 colon 106% | KM12 colon 104%

CO/C(=C1/NC(=O)C(Cc2ccc(O)c(Br)c2)N(C)C(=O)C(C)NC(=O)CCC/C=C(\C)CCC(C)OC1=O)c1ccccc1 (stereo not drawn)
inactive: SW-620 colon 18.2% | KM12 colon 26.9%
active: SR leukemia -25.9% | RPMI-8226 leukemia -57.4% | OVCAR-8 ovarian -14.6% | OVCAR-5 ovarian -2.82% | OVCAR-4 ovarian 0.0232% | SK-OV-3 ovarian -42.2% | IGROV1 ovarian -80% | OVCAR-3 ovarian -67.5% | HS 578T breast -34% | NCI/ADR-RES ovarian -0.469% | T-47D breast -0.228% | MDA-MB-435 melanoma 3.86% | MCF7 breast -17.5% | HCT-116 colon 8.19% | HCC-2998 colon -36.6%

CCCCCOC(=O)c1ccc(NC(=O)CNCC(C)C)cc1
inactive: SR leukemia 82.2% | RPMI-8226 leukemia 73.1% | OVCAR-8 ovarian 96.1% | OVCAR-5 ovarian 98.9% | OVCAR-4 ovarian 101% | SK-OV-3 ovarian 95.4% | IGROV1 ovarian 93.4% | OVCAR-3 ovarian 101% | HS 578T breast 96.9% | NCI/ADR-RES ovarian 101% | T-47D breast 88.8% | MDA-MB-435 melanoma 99.2% | SW-620 colon 98.5% | MCF7 breast 94.3% | HCT-116 colon 84.9% | HCC-2998 colon 97.9%

Cc1cc(-c2ccccc2)cc(SC#N)[n+]1[O-]
active: SR leukemia 8.25%
inactive: RPMI-8226 leukemia 19.2% | OVCAR-8 ovarian 31.7% | OVCAR-5 ovarian 75.4% | OVCAR-4 ovarian 41.2% | SK-OV-3 ovarian 45.1% | IGROV1 ovarian 35.3% | OVCAR-3 ovarian 39.6% | HS 578T breast 80.1% | NCI/ADR-RES ovarian 19.7% | T-47D breast 46.2% | BT-549 breast 52.2% | MDA-MB-435 melanoma 47.5% | SW-620 colon 38.1% | MCF7 breast 23% | HCC-2998 colon 62% | KM12 colon 37.7%

N#Cc1c(N)n2c(nc1=Nc1ccc(Cl)cc1)sc1cc(Cl)ccc12
inactive: SR leukemia 22.6% | RPMI-8226 leukemia 87.2% | OVCAR-8 ovarian 64.9% | OVCAR-5 ovarian 105% | OVCAR-4 ovarian 63.1% | SK-OV-3 ovarian 77.2% | IGROV1 ovarian 95.9% | OVCAR-3 ovarian 98.1% | HS 578T breast 33.3% | NCI/ADR-RES ovarian 73.1% | T-47D breast 73.8% | MDA-MB-435 melanoma 102% | SW-620 colon 87.9% | MCF7 breast 60.5% | HCT-116 colon 89.1% | HCC-2998 colon 107% | KM12 colon 29.5%

Cc1nc(Nc2ccc(NC(=S)Nc3ccccc3)cc2)nc2nc(SCc3ccccc3)[nH]c(=O)c12
inactive: SR leukemia 61.8% | RPMI-8226 leukemia 67% | OVCAR-8 ovarian 82.4% | OVCAR-5 ovarian 102% | OVCAR-4 ovarian 106% | SK-OV-3 ovarian 109% | IGROV1 ovarian 65.7% | OVCAR-3 ovarian 112% | HS 578T breast 105% | NCI/ADR-RES ovarian 110% | T-47D breast 88.5% | MDA-MB-435 melanoma 109% | SW-620 colon 108% | MCF7 breast 87.3% | HCT-116 colon 112% | HCC-2998 colon 111% | KM12 colon 107%

COc1ccc(N=c2nc3sc4cc(Cl)ccc4n3c(N)c2C#N)cc1
inactive: SR leukemia 91.2% | RPMI-8226 leukemia 101% | OVCAR-8 ovarian 59.3% | OVCAR-5 ovarian 107% | OVCAR-4 ovarian 55.6% | SK-OV-3 ovarian 59.4% | IGROV1 ovarian 80.4% | OVCAR-3 ovarian 114% | HS 578T breast 34.5% | NCI/ADR-RES ovarian 63.8% | T-47D breast 73.7% | MDA-MB-435 melanoma 99.6% | SW-620 colon 81.1% | MCF7 breast 61.2% | HCT-116 colon 93.7% | HCC-2998 colon 95.5%

C[C@@H]1CC[C@@H]2[C@@H]1[C@H](OC(=O)/C=C/c1ccccc1)[C@]1(CCCOCCOCCOCCOC(=O)CCCC[C@@H]3SC[C@@H]4NC(=O)N[C@@H]43)C[C@@H](OC(=O)CO)[C@@]2(C)O1
inactive: SR leukemia 88.3% | RPMI-8226 leukemia 112% | OVCAR-8 ovarian 113% | OVCAR-5 ovarian 101% | OVCAR-4 ovarian 95.7% | SK-OV-3 ovarian 102% | IGROV1 ovarian 107% | OVCAR-3 ovarian 104% | HS 578T breast 99.5% | NCI/ADR-RES ovarian 105% | T-47D breast 92.4% | BT-549 breast 99.4% | MDA-MB-435 melanoma 99.7% | SW-620 colon 102% | MCF7 breast 102% | HCC-2998 colon 104% | KM12 colon 102%

COc1ccc(/C=C2\C=C(c3ccccc3)N(CCc3ccccc3)C2=O)cc1OC
active: SR leukemia -1.98% | OVCAR-4 ovarian -5.49% | SK-OV-3 ovarian -30.3% | T-47D breast 8%
inactive: RPMI-8226 leukemia 70.6% | OVCAR-8 ovarian 25.9% | OVCAR-5 ovarian 67.2% | IGROV1 ovarian 49% | OVCAR-3 ovarian 28% | HS 578T breast 13.1% | NCI/ADR-RES ovarian 31.6% | BT-549 breast 80.1% | MDA-MB-435 melanoma 36% | SW-620 colon 56% | MCF7 breast 34.4% | HCC-2998 colon 73.3% | KM12 colon 64%

C[C@@H]1C(=O)N(C[C@H](Cc2ccccc2)NC(=O)OCc2ccccc2)[C@]1(Cc1ccccc1)C(=O)OC(C)(C)C
inactive: SR leukemia 64.4% | RPMI-8226 leukemia 41.3% | OVCAR-8 ovarian 66.9% | OVCAR-5 ovarian 91.5% | OVCAR-4 ovarian 52.4% | SK-OV-3 ovarian 70.2% | IGROV1 ovarian 69.7% | OVCAR-3 ovarian 70.3% | HS 578T breast 79.4% | NCI/ADR-RES ovarian 63% | T-47D breast 43.3% | MDA-MB-435 melanoma 76.9% | SW-620 colon 83.2% | MCF7 breast 61.1% | HCC-2998 colon 87.7% | KM12 colon 70.3%

CC(=O)C(C(C)=O)c1nc2sc3cc(Cl)ccc3n2c(=N)c1C#N
inactive: SR leukemia 33.6% | RPMI-8226 leukemia 60.8% | OVCAR-8 ovarian 90.5% | OVCAR-5 ovarian 94.8% | OVCAR-4 ovarian 71.9% | SK-OV-3 ovarian 93.8% | IGROV1 ovarian 70.4% | OVCAR-3 ovarian 86.1% | HS 578T breast 48.5% | NCI/ADR-RES ovarian 88.3% | T-47D breast 75.8% | MDA-MB-435 melanoma 111% | SW-620 colon 95.9% | MCF7 breast 57.9% | HCT-116 colon 87.5% | HCC-2998 colon 106% | KM12 colon 82.4%

CCOc1cccnc1/C=N/NC(N)=S
active: SR leukemia 6.35% | IGROV1 ovarian -7.7%
inactive: RPMI-8226 leukemia 49.9% | OVCAR-8 ovarian 43.7% | OVCAR-5 ovarian 66.2% | OVCAR-4 ovarian 26.5% | SK-OV-3 ovarian 42.7% | OVCAR-3 ovarian 22.2% | HS 578T breast 60.4% | NCI/ADR-RES ovarian 48.8% | T-47D breast 71.8% | MDA-MB-435 melanoma 58.2% | SW-620 colon 40.8% | MCF7 breast 28.8% | HCT-116 colon 32.6% | HCC-2998 colon 52.7% | KM12 colon 36.2%

CC1=NN(c2cccc(Cl)c2)C(=O)/C1=C\c1cn(CC(O)CN2CCCCC2)c2ccccc12 (stereo not drawn)
active: SR leukemia -8.32% | MDA-MB-435 melanoma 1.51% | SW-620 colon 7.47%
inactive: RPMI-8226 leukemia 34.8% | OVCAR-8 ovarian 76.6% | OVCAR-5 ovarian 83.9% | OVCAR-4 ovarian 75.9% | SK-OV-3 ovarian 94.6% | IGROV1 ovarian 49.8% | OVCAR-3 ovarian 57.7% | HS 578T breast 91.1% | NCI/ADR-RES ovarian 75.3% | T-47D breast 83.3% | BT-549 breast 96.1% | MCF7 breast 41.1% | HCT-116 colon 10.2% | KM12 colon 29.7%

CCOC(=O)c1ccc(-c2ccc3cc(OC)ccc3c2)nc1C
inactive: SR leukemia 78.3% | RPMI-8226 leukemia 105% | OVCAR-8 ovarian 107% | OVCAR-5 ovarian 95.4% | OVCAR-4 ovarian 112% | SK-OV-3 ovarian 98.6% | IGROV1 ovarian 102% | OVCAR-3 ovarian 106% | HS 578T breast 120% | NCI/ADR-RES ovarian 108% | T-47D breast 91.6% | MDA-MB-435 melanoma 94.3% | SW-620 colon 102% | MCF7 breast 93% | HCT-116 colon 78.1% | HCC-2998 colon 101% | KM12 colon 100%
